We go through 15 molecules from PubChem BioAssay.

For part of these data: Potency and affinity values are given separately. The source made the active and inactive calls.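 How the source made its calls, unless noted: active means fitted half-maximal concentration within the tested dose range, moderate curve steepness, a statistically real signal drop, and little compound fluorescence or tag-binding interference; inactive means the rest.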

For assay [1], the target named is Cell division control protein 42 homolog (Homo sapiens) (UniProt P60953). As to the kind of experiment: activated mutant Cdc42 GTP-binding inhibitors, dose response, biochemical, multiplex bead flow cytometry, Bodipy-FL-GTP (AID 1333). On the technique in general: In flow cytometry, cells or beads pass a laser one at a time.
Assay [2] has the same target. As to the kind of experiment: wildtype Cdc42 GTP-binding inhibitors, dose response, biochemical, multiplex bead flow cytometry, Bodipy-FL-GTP (AID 1334;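 active means fitted half-maximal concentration within the tested range, moderate curve steepness, significant signal drop, and little compound fluorescence or bead-linkage interference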). Conditions: bead-based flow cytometry, Bodipy-FL-GTP binding to GST-Cdc42; at 100 µM (top of the series) unless noted.
For assay [3], the target named is GTPase HRas (Homo sapiens) (UniProt P01112). As to the kind of experiment: inhibitors of GTP binding to wildtype Ras, dose response, biochemical, multiplex bead flow cytometry (AID 1335;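 active means fitted half-maximal concentration within 10 nM to 100 µM, steepness 0.5 to 2, significant signal drop, low assay interference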). Conditions: bead-based flow cytometry, Bodipy-GTP binding to GST-Ras; at 100 µM (top of the series) unless noted.
Assay [4] has as its system Ras-related protein Rab-7a (dog), GTP binding. As to the kind of experiment: Rab7 GTP binding inhibitors, potency, dose response, biochemical, wildtype, multiplex bead flow cytometry (AID 1336; call rule not given here).
The target of assay [5] is Ras-related C3 botulinum toxin substrate 1 (Homo sapiens) (UniProt P63000). As to the kind of experiment: wildtype Rac1 GTP binding inhibitors, dose response, biochemical, multiplex bead flow cytometry (AID 1340;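 active means dose curve with midpoint inside tested range, moderate steepness, plateau gap beyond fit error, low compound glow and bead-link interference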). Conditions: GST-Rac1 beads, Bodipy-FL-GTP binding; at 100 µM (top of the series) unless noted.
Assay [6] concerns the target GTPase HRas (Homo sapiens) (UniProt P01112). As to the kind of experiment: activated Ras mutant GTP binding inhibitors, dose response, biochemical, multiplex bead flow cytometry (AID 1341;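 active means dose-response curve with midpoint inside the tested range, moderate steepness, significant amplitude and little compound fluorescence or bead-attachment interference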;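 further: GST-tagged constitutively activated Ras mutant immobilized on beads and multiplexed with other GTPases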).

Chain of Cell division control protein 42 homolog (Homo sapiens) (P60953 whole entry, looked up): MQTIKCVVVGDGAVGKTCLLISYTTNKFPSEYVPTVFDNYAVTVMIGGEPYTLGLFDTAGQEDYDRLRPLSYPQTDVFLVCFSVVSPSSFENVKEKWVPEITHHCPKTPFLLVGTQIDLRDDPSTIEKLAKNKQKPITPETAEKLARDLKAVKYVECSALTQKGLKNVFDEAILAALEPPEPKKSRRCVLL
Chain of GTPase HRas (Homo sapiens) (P01112 whole entry, looked up): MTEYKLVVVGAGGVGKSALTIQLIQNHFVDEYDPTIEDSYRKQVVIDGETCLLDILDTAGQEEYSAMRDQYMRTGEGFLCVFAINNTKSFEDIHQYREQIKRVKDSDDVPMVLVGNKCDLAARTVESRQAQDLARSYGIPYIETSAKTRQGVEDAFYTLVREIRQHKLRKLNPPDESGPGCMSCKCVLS

In the case of `CCOC(=O)N1CCN(Cc2cn[nH]c2-c2cc3ccccc3o2)CC1`, the molecule was classed as inactive in assay [1], in assay [4] and in assay [6]. For the same molecule, the fluorescence, percent of control (lower = inhibition) in assay [2] turned out to be 34.4%. In assay [3], this molecule gave a GTP binding, percent of control of 82.1%. Also, in assay [5], the GTP binding signal, raw median fluorescence (lower = inhibition) (MCF (arbitrary fluorescence units)) came to 246.
In the case of `O=C(CSc1ccc2nnc(-c3ccncc3)n2n1)Nc1nccs1`, the molecule was called inactive in assay [1], in assay [4] and in assay [6]. For the same molecule, the fluorescence, percent of control (lower = inhibition) in assay [2] was determined as 30.7%. In assay [3], the GTP binding, percent of control worked out at 69.4%. This molecule also registered a GTP binding signal, raw median fluorescence (lower = inhibition) (MCF (arbitrary fluorescence units)) in assay [5] of 174.
On to `CCCNC(=O)Cn1c(=O)/c(=C\c2ccc(-c3ccc([N+](=O)[O-])cc3)o2)s/c1=C\C(=O)C(C)(C)C`, for which the molecule was classed as inactive in assay [1], in assay [4] and in assay [6]. Further, in assay [2], the fluorescence, percent of control (lower = inhibition) was 115%. The molecule further displayed a GTP binding, percent of control in assay [3] of 126%. In addition, the GTP binding signal, raw median fluorescence (lower = inhibition) (MCF (arbitrary fluorescence units)) in assay [5] was determined as 300.
With `O=C(O)c1ccccc1C(=O)OCc1ccccc1`, the molecule was called inactive in assay [1], in assay [4] and in assay [6]. In assay [2], the fluorescence, percent of control (lower = inhibition) came out at 105%. Also, the GTP binding, percent of control in assay [3] is 365%. This molecule also displayed a GTP binding signal, raw median fluorescence (lower = inhibition) (MCF (arbitrary fluorescence units)) in assay [5] of 408.
Turning to `Cc1c(C=O)c2ccccn2c1C(=O)c1cccc([N+](=O)[O-])c1`, the molecule was called inactive in assay [1], in assay [4] and in assay [6]. Besides, the fluorescence, percent of control (lower = inhibition) in assay [2] was 31.4%. Also, the GTP binding, percent of control in assay [3] came to 76.8%. Also, in assay [5], the GTP binding signal, raw median fluorescence (lower = inhibition) (MCF (arbitrary fluorescence units)) amounted to 242.
Turning to `CSc1nnc(-c2cc(Br)ccc2N=Cc2c(C)[nH]n(-c3ccccc3)c2=O)c(=O)[nH]1`, the outcome in assay [1], in assay [4] and in assay [6] was inactive. In addition, the fluorescence, percent of control (lower = inhibition) in assay [2] came out at 24.2%. Further, in assay [3], the GTP binding, percent of control was 67.4%. The same molecule returned a GTP binding signal, raw median fluorescence (lower = inhibition) (MCF (arbitrary fluorescence units)) in assay [5] of 183.
In the case of `CSc1nnc(C)c(/C=C/Nc2ccc(C)cc2)n1`, the molecule was classed as inactive in assay [1], in assay [4] and in assay [6]. For the same molecule, the fluorescence, percent of control (lower = inhibition) in assay [2] was found to be 74.9%. The molecule also displayed a GTP binding, percent of control in assay [3] of 144%. The molecule further gave a GTP binding signal, raw median fluorescence (lower = inhibition) (MCF (arbitrary fluorescence units)) in assay [5] of 155.
On to `Cn1c(=O)c2c(nc(N3CCc4ccccc4C3)n2C)n(C)c1=O`, for which the outcome in assay [1], in assay [4] and in assay [6] was inactive. For the same molecule, the fluorescence, percent of control (lower = inhibition) in assay [2] came to 36.7%. Moreover, the GTP binding, percent of control in assay [3] turned out to be 76.9%. In assay [5], this molecule came in with a GTP binding signal, raw median fluorescence (lower = inhibition) (MCF (arbitrary fluorescence units)) of 193.
Regarding `O=C(O)c1ccc(COc2cccc3ccccc23)o1`, the molecule was called inactive in assay [1], in assay [4] and in assay [6]. The fluorescence, percent of control (lower = inhibition) in assay [2] was determined as 58.3%. The GTP binding, percent of control in assay [3] turned out to be 89.1%. Moreover, in assay [5], the GTP binding signal, raw median fluorescence (lower = inhibition) (MCF (arbitrary fluorescence units)) came out at 31.9.
On to `O=C(O)c1ccccc1SCc1ccc2c(c1)OCO2`, for which the call in assay [1], in assay [4] and in assay [6] was inactive. The fluorescence, percent of control (lower = inhibition) in assay [2] turned out to be 71%. In assay [3], this molecule yielded a GTP binding, percent of control of 79.2%. In assay [5], this molecule yielded a GTP binding signal, raw median fluorescence (lower = inhibition) (MCF (arbitrary fluorescence units)) of 0.
As for `COC(=O)c1ccccc1NC(=O)CSCC(=O)Nc1ccccc1OC`, the result in assay [1], in assay [4] and in assay [6] was inactive. The fluorescence, percent of control (lower = inhibition) in assay [2] worked out at 37.9%. This molecule came in with a GTP binding, percent of control in assay [3] of 81.9%. Further, the GTP binding signal, raw median fluorescence (lower = inhibition) (MCF (arbitrary fluorescence units)) in assay [5] amounted to 230.
Turning to `Cc1ccc(-n2c(=O)[nH]c3c(oc4ccccc43)c2=O)cc1`, the molecule was called inactive in assay [1], in assay [4] and in assay [6]. The fluorescence, percent of control (lower = inhibition) in assay [2] was found to be 34.8%. This molecule returned a GTP binding, percent of control in assay [3] of 78.7%. The GTP binding signal, raw median fluorescence (lower = inhibition) (MCF (arbitrary fluorescence units)) in assay [5] worked out at 332.
As to `Cc1ccccc1OCCn1cc(C(=O)O)c2c(C)cccc21`, the molecule was classed as inactive in assay [1], in assay [4] and in assay [6]. Further, the fluorescence, percent of control (lower = inhibition) in assay [2] turned out to be 53%. Also, in assay [3], the GTP binding, percent of control amounted to 176%. For the same molecule, the GTP binding signal, raw median fluorescence (lower = inhibition) (MCF (arbitrary fluorescence units)) in assay [5] worked out at 55.6.
In the case of `CCCCCCCCCCCCCCCC(=O)Nc1cccc(C#CC(=O)c2ccc([N+](=O)[O-])cc2)c1`, the result in assay [1], in assay [4] and in assay [6] was inactive. For the same molecule, the fluorescence, percent of control (lower = inhibition) in assay [2] turned out to be 66%. This molecule came in with a GTP binding, percent of control in assay [3] of 186%. In addition, the GTP binding signal, raw median fluorescence (lower = inhibition) (MCF (arbitrary fluorescence units)) in assay [5] was found to be 134.
In the case of `Cc1ccc(NS(=O)(=O)c2cc(NC(=O)c3ccc4c(c3)NC(=O)CS4)ccc2Cl)c(C)c1`, the molecule was classed as inactive in assay [1], in assay [4] and in assay [6]. The fluorescence, percent of control (lower = inhibition) in assay [2] turned out to be 36.1%. In addition, in assay [3], the GTP binding, percent of control stood at 86.2%. Also, the GTP binding signal, raw median fluorescence (lower = inhibition) (MCF (arbitrary fluorescence units)) in assay [5] amounted to 282.
